Tau fluor cs – counter-screen for tau fibril formation inhibitors | tau K18 P301L Alexa594 fluorescence, heparin fibrillization | Potency, µM (top dose mostly 57.7 µM), for inactives: at the highest dose activity change, negative = decrease | 0.93% of 280,000 active; also: potency is read from the fitted curve at half-maximal effect; nearly all actives have a fitted effect of over 55% in size
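Human K18 P301L tau (15 uM unlabeled plus 0.24 uM Alexa 594-labeled, final) in 100 mM sodium acetate pH 7 was mixed with compound and 20 uM heparin and incubated 6 hr at 37 C.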
FBPA coupling cs – inhibits coupling enzyme system, counter-screen for aldolase hits | coupling enzyme system counterscreen, AmpLite Red fluorescence | activity change, negative = inhibition, % at 58.2 µM, hits read low | 0.67% of 290,000 active; in the data active = activity change below about -30%
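Activity here indicates interference with the coupling reaction, not aldolase inhibition. Compounds at 57.5 uM final met coupling enzymes for 10 min at RT; substrate and AmpLite Red detection followed, with a 525/598 nm fluorescence read after 20 min.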
G9a inh – blocks human histone lysine methyltransferase G9a; Q96KQ7; G9a H3K9 monomethylation, AlphaScreen, 2 h; Potency, µM (titrated, usually from 102 µM), for the others: top-dose activity, negative = inhibition, actives largely listed as inhibitors; 8.8% of 350,000 active; also: potency is read from the fitted curve at half-maximal effect; nearly all actives have a fitted effect of over 75% in size
Target sequence (Q96KQ7 913-1193 limits assumed): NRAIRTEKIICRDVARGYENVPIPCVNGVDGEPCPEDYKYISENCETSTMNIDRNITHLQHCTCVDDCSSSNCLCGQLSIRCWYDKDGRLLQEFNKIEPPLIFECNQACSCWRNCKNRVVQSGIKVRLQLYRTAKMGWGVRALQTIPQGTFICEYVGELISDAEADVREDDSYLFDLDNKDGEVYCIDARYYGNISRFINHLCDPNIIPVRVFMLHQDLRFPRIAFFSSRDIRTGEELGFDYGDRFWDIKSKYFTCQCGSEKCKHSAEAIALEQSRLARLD
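Quantitative HTS format: methyltransferase activity on a biotin-tagged H3K9 peptide is measured by AlphaScreen, using a rabbit anti-monomethyl-H3K9 antibody with streptavidin donor and anti-IgG acceptor beads. Final levels are 20 nM enzyme, 500 nM peptide, 20 uM SAM; 2 h RT.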
Tau FP inhib – inhibitors of human tau fibril formation; 0.39% of 280,000 active; K18 P301L tau heparin fibrillization, Alexa594 FP, 6 h; P10636; Potency, µM (titrated, usually from 57.7 µM), for inactives: top-dose activity, negative = inhibition, actives largely listed as inhibitors; AID 1468; also: potency is read from the fitted curve at half-maximal effect; nearly all actives have a fitted effect of over 55% in size
Target sequence (P10636 561-689 P618L limits assumed): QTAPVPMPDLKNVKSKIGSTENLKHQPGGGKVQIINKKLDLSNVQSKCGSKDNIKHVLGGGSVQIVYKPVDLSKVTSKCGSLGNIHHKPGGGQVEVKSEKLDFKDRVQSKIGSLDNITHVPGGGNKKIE
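Compound effects on tau fibrillization are measured by Alexa 594 fluorescence polarization (ex 555, em 632 nm). K18 P301L tau is used at 15 uM with 0.24 uM labeled tracer, and 20 uM heparin induces aggregation over 6 hr at 37 C.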
Tau fibril ThT – tau fibrillization inhibition (ThT binding); P10636; recombinant tau K18 P301L (four-repeat tau fragment), heparin-induced fibrillization, ThT fluorescence; Potency, µM (highest dose often 57.4 µM), for inactives: at the top dose activity, negative = inhibition, hits mostly inhibitors; 2.1% of 270,000 active; AID 1460; also: potency is read from the fitted curve at half-maximal effect; nearly all actives have a fitted effect of over 55% in size
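Recombinant human tau K18 fragment […] carrying P301L, 15 uM unlabeled plus 0.24 uM Alexa 594-labeled, was fibrillized with 20 uM heparin in 100 mM sodium acetate pH 7 for 6 hr at 37 C; 30 uM ThT fluorescence read after 1 hr.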
Sfp inh – Sfp phosphopantetheinyl transferase inhibition | Biochemical Sfp PPTase activity, qHTS | Potency, µM, inactives show largest response in the series, negative = inhibition, most hits filed as inhibitors | 3.5% of 310,000 active | Q9F4F7;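 also: the enzyme is Sfp with the accession as filed and its product quenches rhodamine fluorescence; potency is read from the fitted curve at half-maximal effect; 0% = enzyme reaction without inhibitor and -100% = no enzyme wells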
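Fluorescence-quenching assay: 15 nM Sfp-PPTase preincubated 15 min at room temperature with compound, then 5 uM rhodamine-CoA and 12.5 uM BHQ-2-labelled YbbR peptide added. Fluorescence (ex 525/em 598 nm) read at start and after 30 min; difference gives rate.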
Active calls of the source: *; ? = inconclusive; / = not tested or not shown; ! = not active in a repeat; [ ] = another dose, or the depositor's remark. In the library only some 11% were active in any assay of this set; here they are far more common. Unless noted, calls follow the shape of the dose curve; as a rule, active = well fitted curve in the direction sought with a large enough effect; inconclusive = small, poorly fitted or top-dose-only effect, or another doubt; inactive = no such curve, though single readings can be large; an effect the other way counts as inactive or inconclusive. Unless noted, % is scaled to controls: 0 for no effect and ±100 for the full control effect.

SMILES	Tau fluor cs	FBPA coupling cs	G9a inh	Tau FP inhib	Tau fibril ThT	Sfp inh
Cc1ccc(/C=N/Nc2nnc(Cl)c3ccccc23)cc1	-24%	-3	45µM*	-4%	?	-26%
COc1ccc(OC)c(C2CC(=O)Oc3c2c(=O)n(C)c2ccccc32)c1 (centres undefined)	-13%	/	-13%[59 µM]	-1%	-12%	/
COc1ccc(-n2nc3c(c2NC(=O)C(=O)N2CCN(C)CC2)CSC3)cc1	-5%	/	5%[59 µM]	-10%	-7%	/
O=S(=O)(c1ccc2ccccc2c1)N1CCN(Cc2ccccn2)CC1	6%	-3	?	0%	8%	71µM*
Cc1ncc(CN2CCCC(C(=O)Nc3ccc(-c4ccco4)cc3)C2)n1C (centres undefined)	/	/	41%	/	/	13%
CCOC(=O)N1CCN(S(=O)(=O)c2ccc(C(=O)NNc3nc4ccc(Cl)cc4s3)cc2)CC1	?	4	79µM*	1%	?	5%
O=C(Oc1ccc(N(C(=O)c2ccncc2)S(=O)(=O)c2ccc(F)cc2)cc1)c1ccncc1	-8%	0	45µM*	8%	?	14%
O=C1Nc2ccccc2/C1=N/N=C/c1cccc(O)c1	?	1	/	2%	11µM*	-7%
FC(F)(F)c1cc(C(F)(F)F)c2ccc(N3CCN(c4ccc(Cl)cc4)CC3)nc2n1	-29%	0	1%[59 µM]	-3%	?	22%
O=C(COc1ccccc1)Nc1ccc(S(=O)(=O)N2CCCC2)cc1	-9%	1	50µM*	-2%	1%	-3%
Cc1ccccc1S(=O)(=O)N1[C@@H](c2ccc(F)cc2)C(C(=O)O)=CC[C@H]1c1ccc(Cl)cc1	/	/	4%[2.33 µM]	/	/	/
O=C1S/C(=C\c2ccc(N3CCOCC3)o2)C(=O)N1Cc1c(F)cccc1Cl	-10%	-41*	?	4%	?	2.8µM*
O=c1c2ccccc2[nH]c(=S)n1CCCN1CCC(Cc2ccccc2)CC1	/	0	?	/	/	2%
CC1=C(/C=C/C(C)=C/C=C/C(C)=C\CO)C(C)(C)CCC1	-25%	/	25µM*	-12%	?	-7%
CCN(CC)c1ccc(/C=C/C(=O)c2cccnc2)cc1	-4%	-1	-13%	6%	-13%	11%
CCCCn1c(N)c(N(CCOC)C(=O)C2CC(=O)N(Cc3ccc(C)cc3)C2)c(=O)[nH]c1=O (centres undefined)	/	/	50µM*	/	/	/
Cc1cc(C)n2nc(CC(=O)NNC(=O)COc3ccccc3)nc2n1	/	/	25µM*	/	/	2%
Cc1cccc(CC(=O)N2CCC(n3nccc3NC(=O)C3CC3)CC2)c1	/	0	-2%	/	/	26%
CC1=C(C)/C(=N\OC(=O)/C=C/c2ccccc2)C=CC1=O	-21%	/	1%	?	13µM*	9%
N[C@H](C(=O)O)c1ccc(C(=O)O)cc1	-3%	0	34%[59 µM]	-6%	9%	45µM*!
O=C(CCn1c(=O)oc2ccccc21)n1c(=O)oc2ccccc21	2%	0	79µM*	1%	?	-3%
COc1ccc(/C=C2\SC(=S)N(CC(=O)NC3CCS(=O)(=O)C3)C2=O)cc1 (centres undefined)	/	2	6%	/	/	-8%
Cc1cccc(NC(=O)c2nc[nH]c2C(=O)N[C@@H](C)C(=O)OC(C)(C)C)c1	-20%	-7	-2%[12.7 µM]	?	16%	23%
O=C(c1cccs1)N1N=C(c2ccccc2)CC1c1ccccc1 (centres undefined)	-14%	-1	3%[59 µM]	0%	-16%	40µM*
Cc1oc(C)c2c(=O)ccc3c(c12)OC(N)=C(C#N)C3c1ccc(F)cc1 (centres undefined)	?	-43*	?	?	25µM*	?

Screening results as filed in PubChem.
